This is part of a sample that, as a whole, favours compounds with a hit. Of some 83,000 tested, about 20% had one in any assay.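 96-well plates, one dose, 48 hours. Percent growth reported; active if below 10.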 Values without a mark were called inactive. The source made the active and inactive calls.
Test system: HL-60(TB) leukemia
Assay: NCI-60 one-dose screen, 48 h (100 = growth as untreated, 0 = no growth, -100 = all killed)
Settings: 10 µM unless noted

SMILES	growth
CS(=O)(=O)c1nccc(-c2c(-c3ccc(OCCc4ccccc4)cc3)nc3sccn23)n1	89.5%
Cc1ccc(S(=O)(=O)OCCCOS(=O)(=O)c2ccc(C)cc2)cc1	54.4%
CC[C@]12C=CCN3CC[C@@]4(c5cc(NC(=O)CCC(=O)O[C@H]6CC[C@H]7[C@@H]8CC[C@H]9CC(=O)CC[C@]9(C)[C@H]8CC[C@]67C)c(OC)cc5N(C)[C@H]4[C@@](O)(C(=O)OC)[C@@H]1OC(C)=O)[C@@H]32	38.6%
Cc1cc(Nc2ccc3c(c2)OCO3)c2cc3c(cc2n1)OCO3	-11.9% (active)
CN1CCC(=C(c2ccccc2)c2ccccc2)C(c2ccccc2)C1 (stereo unspecified)	88%
Cc1cccc(Cl)c1NC(=O)c1cnc(Nc2cc(N3CCOCC3)cc(S(C)(=O)=O)c2)s1	110%
O=C(O)CC1Cc2ccccc2C1C(=O)O (stereo unspecified)	65%
O=C1NCN(CCO)CN1	97.5%
Nc1ccc2c(c1)C1(CCC2)NC(=O)NC1=O (stereo unspecified)	93.1%
O=C(O)c1cccnc1Br	110%
N#CCCCCCCCCCCC#N	98.7%
COc1cc(Oc2cc(-c3cccnc3)ccc2NC(=O)Nc2ccc(F)cc2F)cc(OC)c1OC	91.3%
O=C(Nc1ccc(N2CCNCC2)cc1)c1[nH]ncc1Nc1ncnc2sc3c(c12)CCC3	-49.6% (active)
O=S(=O)(NCCCNc1nccc(-c2c(-c3ccccc3)nc3sccn23)n1)c1ccc(F)cc1	22.5%
COc1cc2cc3cc4cc(OC)c(OC)cc4c(C)[n+]3cc2cc1OC (tested in a mixture with another compound)	33%
Cc1ccc(/C(C#N)=C/c2ccc3c(c2)OCO3)cc1	67.5%
CN(C)S(=O)(=O)c1cccc(C(=O)Nc2nc(-c3ccc(F)c(F)c3)cs2)c1	61.1%
OCC(O)COc1ccc(Cl)cc1Cl (stereo unspecified)	103%
COc1ccc2c(c1)oc1c(C)c3c(c(C)c12)C(=O)N(Nc1ccccc1)C3=O	107%
CCOC(=O)C1=C(C)NC(SCc2nnc(-c3ccc(Cl)cc3)o2)=NC1c1ccc(Br)cc1 (stereo unspecified)	22.5%
CCN1C(=O)N(CC)C2Nn3c(s/c(=C4\C(=O)N(C5CCCC5)c5ccccc54)c3=O)=NC21 (stereo unspecified)	29.8%
CCOc1ccc(/C=N\N=C\c2ccc(OCC)cc2)cc1	76.6%
C=C(C)[C@@H]1CC[C@]2(C(=O)N3CCN(C)CC3)CC[C@]3(C)[C@H](CC[C@@H]4[C@@]5(C)CC[C@H](O)C(C)(C)[C@@H]5CC[C@]43C)[C@@H]12	-52.6% (active)
O=C(Nc1nc(-c2ccccc2)cs1)c1cc(O)c(O)c(O)c1	12.6%
COc1cc(C(=O)/C=C/c2cccc(Nc3ccnc4cc(Cl)ccc34)c2)cc(OC)c1OC	5.47% (active)
CCn1c2c(c3ccccc31)SC1c3cccn3CCN1C2=S (stereo unspecified)	87.5%
